Screening data deposited in PubChem BioAssay by several laboratories.
An excerpt weighted towards active compounds, which were near 3.3% of everything screened.
FXN GAA850 act: frataxin GAA850 promoter activation; HEK293 lucGAA850 FXN promoter luciferase reporter, 24 h; percent of 10 µM SAHA response; activation, % at 6 µM; hit rate 0.56% among 360,000; AID 540364;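 active = activation above the average of all compounds screened plus 3 SD, cutoff fixed separately per campaign, cut at about 7.5% in these data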
MITF TRPM1 HTS: activators of MITF-driven TRPM1 promoter activity in SK-MEL-5 cells; SK-MEL-5 TRPM1-promoter luciferase, 24 h; % of positive control, neutral wells = 0; activation, % at 12.5 µM; hit rate 0.75% among 300,000; AID 588334;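 active = mean activation of at least 80% with every replicate also reaching 80%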
esBAF inh: blocks esBAF chromatin remodeling in mouse ES cells. Bmi1-luciferase knock-in reporter, 24 h; 100% = twice the neutral-well signal. reporter increase, % at 12.5 µM. hit rate 2% among 350,000; in the data active = activation above about 40%;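 also: a rise in the Bmi1 reporter signal indicates esBAF inhibition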
Wnt act: Wnt/beta-catenin pathway activation | Wnt/beta-catenin reporter cell assay, activator, plate reader | activation, % at 9.35 µM | hit rate 1.2% among 300,000; in the data active = activation above about 30%, passing the limit was not always enough
C2C12 statin: protects C2C12 myotubes from simvastatin toxicity | ATP luminescence, 48 h; scaled: DMSO 0, geranylgeraniol control 100 | hit rate 0.78% among 330,000 | rescue of ATP level, % at 7.49 µM;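 active = mean ATP rescue above about 67%, or every replicate alone reaching that limit, limit read from the data, passing the limit was not always enough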;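 also: myotubes were challenged with 10 µM simvastatin during compound exposure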
Large screens that a line does not name were inactive.

COC(=O)N/N=C\c1ccccc1OC/C=C/c1ccccc1	MITF TRPM1 HTS 98, esBAF inh 49
Cc1cccc(C(=O)Nc2sc(C)c(-c3ccccc3)c2C#N)c1	esBAF inh 48.5 (no result: Wnt act)
O=C(O)CC1=C(Nc2ccccc2)C(=O)N(c2ccccc2)C1c1ccc(F)cc1 (configuration not stated)	esBAF inh 79
CSc1ccc(CN(C)C(=O)c2cc3ccccc3o2)cc1	esBAF inh 57.5
CNC(=O)c1sc(-c2ccc(Cl)cc2)nc1C	esBAF inh 67.5
COc1ccc(-c2ccc3c(c2)[C@H]2[C@H](CCN2C(=O)Cc2ccccc2)[C@H](CO)N3C)cc1	none (no result: FXN GAA850 act, MITF TRPM1 HTS, Wnt act)
CC(C)(C)C(=O)O/N=C(\N)COc1cccc(Cl)c1	esBAF inh 81.1
CCN(CC)c1ccc(/C=N/N2CCOCC2)c(O)c1	MITF TRPM1 HTS 108.6 (no result: esBAF inh, Wnt act, C2C12 statin)
COc1ccc(C(=O)Nc2cc(C)c(NC(=O)c3ccccn3)cn2)cc1	esBAF inh inconclusive
CC(C)(C)C(=O)OC/C(N)=N/OC(=O)c1ccc(Cl)cc1	none (no result: MITF TRPM1 HTS, esBAF inh, C2C12 statin)
COc1ccc(N2CC(NC(=O)NC(C)(C)C)CC2=O)cc1 (configuration not stated)	none (no result: esBAF inh, C2C12 statin)
Cc1ccc(SCCN2CCC(C(C)(C)C)CCC2=O)cc1 (configuration not stated)	none
O=C(Nc1cccc2ccccc12)c1ccccc1	esBAF inh 51
CCC(=O)N1C[C@H](C)[C@@H](OC)CN(C)C(=O)c2ccc(NC(=O)Nc3cccc(F)c3)cc2OC[C@H]1C	none (no result: FXN GAA850 act, MITF TRPM1 HTS, Wnt act)
O=C(Nc1cccc2cccnc12)c1cccc2ccccc12	none
O=C(O)c1ccccc1C(=O)Nc1ccc(-n2ccc(C(F)(F)F)n2)cc1	none (no result: esBAF inh, C2C12 statin)
CC(=O)c1cccc(NC(=O)c2sc3nc4n(c(=O)c3c2C)CCCC4)c1	esBAF inh 49.0
O=C(Nc1ccc(-c2nc3cccnc3s2)cc1)c1ccc(Br)o1	Wnt act 38.7 (no result: MITF TRPM1 HTS)
COCC#Cc1ccc2c(c1)O[C@@H](CN(C)C(=O)CC1CC1)[C@@H](C)CN([C@@H](C)CO)S2(=O)=O	none (no result: FXN GAA850 act, MITF TRPM1 HTS, Wnt act)
COc1ccc(NC(=O)N(C)C[C@H]2Oc3ccc(NS(=O)(=O)c4ccc(Cl)cc4)cc3CC(=O)N([C@H](C)CO)C[C@@H]2C)cc1	none (no result: FXN GAA850 act, MITF TRPM1 HTS, Wnt act)
Cc1cccc(Nc2nc3c(s2)CCCC3)c1	MITF TRPM1 HTS 102.8, Wnt act 65.4 (no result: esBAF inh, C2C12 statin)
N#CCC(=O)N/N=C\c1cc(Br)ccc1OC/C=C/c1ccccc1	MITF TRPM1 HTS 93, Wnt act inconclusive
Cc1c(/C=N/Nc2ccc(C(=O)O)cc2)c2ccccc2n1C	MITF TRPM1 HTS 90, esBAF inh 67
COc1cc(/C=C/C(=O)OCC(=O)NCCc2ccccc2)cc(OC)c1OC	Wnt act 41.3 (no result: esBAF inh, C2C12 statin)
C[C@H](CO)N1C[C@H](C)[C@H](CN(C)C(=O)Nc2ccc3c(c2)OCO3)OCc2ccccc2-c2c(n(C)c3ccccc23)C1=O	esBAF inh 93 (no result: FXN GAA850 act, MITF TRPM1 HTS, Wnt act)
CCCCNc1ccc2c(c1)C1CC2CCN1C(=O)OCc1ccccc1 (configuration not stated)	MITF TRPM1 HTS 125, esBAF inh 100
O=Nc1c(-c2c(O)[nH]c3cc(Br)ccc23)[nH]c2ccccc12	esBAF inh 111.1, Wnt act 77.3
COc1ccc2sc3ccccc3c(=O)c2c1OC	none (no result: Wnt act)
Cc1ccc(C)c(CSc2nnc(-c3ccccn3)n2N)c1	none (no result: MITF TRPM1 HTS)
CSc1ccc(CN(C)C(=O)c2cc(=O)c3ccccc3o2)cc1	none
CC(=O)COc1ccc(-c2csnn2)cc1	none (no result: esBAF inh, C2C12 statin)
COc1ccc(OC)c2sc(N3CCCCC3)nc12	esBAF inh 46.2 (no result: MITF TRPM1 HTS)
COc1cc(Cl)ccc1OCc1cc(C(=O)N2C[C@H]3CC[C@H]2C3)no1	esBAF inh 63.4
